FUS yeast rescue: qHTS for Suppressors of FUS Proteinopathy: Primary screen using FUS-linked yeast assay; S. cerevisiae FUS-expressing, growth rescue, OD600, 24 h; Potency, µM (series often up to 76.6 µM), actives largely listed as activators; hit rate 0.24% among 390,000; also: nearly all actives have a fitted effect of over 55% in size
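Toxicity suppression screen in FUS-yeast. Cells induced with 2% galactose, starting OD 0.005, treated 24hr at 30C with compounds at multiple final concentrations; growth by OD600.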
aSyn rescue: qHTS of alpha-syn Inhibitors; Yeast expressing alpha-synuclein, growth rescue, BacTiter-Glo, 24 h; Potency, µM (titrated, usually from 46.1 µM), hits mostly activators; hit rate 0.14% among 370,000; AID 652106, 2013; also: nearly all actives have a fitted effect of over 65% in size
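Readout is rescue of growth in alpha-synuclein-expressing yeast, so inhibitors of toxicity appear as activators. Growth after 24 hr at 30 deg C in galactose medium is quantified by luminescence.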
Abeta rescue: qHTS for compounds that reverse cellular toxicity of Amyloid beta (A-beta) peptide in yeast: Primary Screen. yeast expressing A-beta42, growth rescue, OD600, 48 h; response scale: 0% DMSO, 100% iron-clioquinol control. Potency, µM (doses to about 46.1 µM), usual class: activators. hit rate 0.063% among 410,000; also: nearly all actives have a fitted effect of over 55% in size
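Yeast growth medium received pinned compounds, then yeast cells expressing toxic A-beta were added; plates incubated at 30 C for 48 hr. Growth read as absorbance at 600 nm, normalized to DMSO and equimolar FeCl3 plus clioquinol controls.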
ERG-DNA inh: qHTS for Small Molecule Inhibitors of the ERG Ets/DNA interaction; Transcriptional regulator ERG (Homo sapiens), P11308; fluorescence polarization, His-ERG Ets domain / labelled DNA; Potency, µM (titrated, usually from 76.9 µM), actives largely listed as inhibitors; hit rate 0.028% among 370,000; AID 624246, 2012; active = well fitted inhibition curve with a large enough effect in the polarisation, with a control signal flat; inconclusive = small, poorly fitted or top-dose-only effect, or effect the other way, or a change in a side signal; inactive = no such curve, though single readings can be large or run the other way; the % refers to the polarisation;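 also: polarization taken with two DNA probes labelled with fluorescein and Texas red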
Target sequence (P11308 whole entry, looked up, the tested form may be a part): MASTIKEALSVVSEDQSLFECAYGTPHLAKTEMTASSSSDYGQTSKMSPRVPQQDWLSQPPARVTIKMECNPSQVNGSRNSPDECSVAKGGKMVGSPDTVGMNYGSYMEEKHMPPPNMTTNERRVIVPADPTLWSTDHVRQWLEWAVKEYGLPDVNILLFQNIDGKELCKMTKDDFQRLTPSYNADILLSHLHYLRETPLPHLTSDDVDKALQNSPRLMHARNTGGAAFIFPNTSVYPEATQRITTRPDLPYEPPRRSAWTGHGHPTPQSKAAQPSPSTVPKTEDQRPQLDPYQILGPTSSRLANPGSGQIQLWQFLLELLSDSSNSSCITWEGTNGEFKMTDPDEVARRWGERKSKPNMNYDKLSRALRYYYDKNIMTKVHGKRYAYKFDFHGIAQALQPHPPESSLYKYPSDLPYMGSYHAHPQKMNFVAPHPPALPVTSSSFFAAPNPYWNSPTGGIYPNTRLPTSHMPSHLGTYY
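His-tagged ERG Ets domain (1 uM in the protein solution; 300mM KCl, 50mM Tris-HCl, 1mM EDTA, 1mM DTT, pH 7.5) received compound, then a probe mix of 5 nM fluorescein-DNA and 100nM Texas-615-DNA. Fluorescence polarization was read for both dyes.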
Mito fusion act: qHTS Assay for Small Molecule Inhibitors of Mitochondrial Division or Activators of Mitochondrial Fusion | S. cerevisiae fusion-defective mutant growth rescue, CellTiterGlo 48 h | Potency, µM (top dose mostly 46.1 µM), hits mostly activators | hit rate 0.23% among 320,000; also: nearly all actives have a fitted effect of over 45% in size
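Yeast fusion mutant, YPEG (non-fermentable carbon), compound, 48 h at 37C non-permissive; CellTiterGlo added, 10 min RT, luminescence read. Rescued growth = division inhibition.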
TDP-43 yeast inh: qHTS of TDP-43 Inhibitors; TDP-43 expressing yeast growth rescue, BacTiter-Glo, 24 h; Potency, µM (doses to about 46.1 µM), hits mostly activators; hit rate 1.8% among 410,000; AID 652104, 2013; also: nearly all actives have a fitted effect of over 50% in size
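Galactose-induced TDP-43 yeast, OD600=0.02, compound pinned; 24 hr, 30 deg C; BacTiter-Glo luminescence for growth. Inhibitors of TDP-43 toxicity read as activators.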
Of the large screens only hits and unclear results are named; the others gave an inactive call. A selection: hits, their analogues and other compounds. The true share with any hit is near 2.2%. Unless noted, calls follow the shape of the dose curve; as a rule, active = well fitted curve in the direction sought with a large enough effect; inconclusive = small, poorly fitted or top-dose-only effect, or another doubt; inactive = no such curve, though single readings can be large; an effect the other way counts as inactive or inconclusive.

Cc1ccc(S(=O)(=O)c2c(C)cc(C)nc2Cl)c(C)c1	TDP-43 yeast inh inconclusive
Cc1csc(NC(=O)c2ccc(COc3ccccc3)o2)n1	TDP-43 yeast inh 22µM
CCN1C=C(Cc2ccc(OC)cc2)C2=C(C1)C(c1ccc(OC)cc1)C(C#N)=C(N)O2 (centres undefined)	FUS yeast rescue 35µM
CC(CC(=O)c1cccs1)CC(=O)c1cccs1	none (no result: ERG-DNA inh)
C[C@@H](NCCCc1cccc(C(F)(F)F)c1)c1cccc2ccccc12	none (no result: FUS yeast rescue, Abeta rescue, ERG-DNA inh, Mito fusion act, TDP-43 yeast inh)
COc1ccc(Cl)cc1NC(=O)Cn1cc2c(n1)CCC(C)C2 (centres undefined)	TDP-43 yeast inh inconclusive (no result: aSyn rescue, Mito fusion act)
Clc1nc2c(-c3ccccc3)nnn2c2ccccc12	TDP-43 yeast inh 6.3µM
Cc1ccc(CNC(=O)CCc2c(C)c3ccc(O)c(C)c3oc2=O)cc1	none (no result: aSyn rescue, Mito fusion act)
CCOc1cc(-c2c(C#N)c(N)nc3c2CCc2ccccc2-3)ccc1O	none
Cc1ccc(C)c(N2CCN(c3nc4ccccc4c4nc(-c5cccnc5)nn34)CC2)c1	none (no result: aSyn rescue, Mito fusion act)
COc1ccc2c(c1)C(=NO)c1cc(OC)ccc1-2	TDP-43 yeast inh 11µM
C[C@@H]1N[C@H]2N(C1=O)c1ccccc1[C@@]21C[C@@H]2C(=O)N[C@](C)(O1)c1nc3ccccc3c(=O)n12	none (no result: aSyn rescue, Abeta rescue, ERG-DNA inh, Mito fusion act, TDP-43 yeast inh)
CC(NC(=O)c1ccc2c(c1)sc1nc(-c3ccc(F)cc3)cn12)C12CC3CC(CC(C3)C1)C2 (centres undefined)	none (no result: aSyn rescue, Mito fusion act)
N#Cc1ccc(OS(=O)(=O)c2ccc(-c3ccon3)s2)cc1	TDP-43 yeast inh 13µM
C=CCn1cccc(C(=O)Nc2ccc(SC)cc2)c1=O	Mito fusion act inconclusive
CC(=O)c1cccc(Nc2ccc(Br)cc2)c1	TDP-43 yeast inh 14µM (no result: ERG-DNA inh, Mito fusion act)
COc1ccccc1Nc1nc(N)nc(CSC(=S)N2CC(C)CC(C)C2)n1 (centres undefined)	Mito fusion act inconclusive, TDP-43 yeast inh 25.1µM
CCOC(=O)N1CCC(NC(=O)c2ccc3c(c2)N(Cc2ccc(F)cc2)C(=O)c2ccccc2S3(=O)=O)CC1	FUS yeast rescue 25µM (no result: aSyn rescue, Mito fusion act)
CCN(Cc1ccccc1)C(=S)NC(=O)c1ccccc1Br	Abeta rescue 10µM
O=C(CC1CCCC1)N1CC[C@H]2[C@H](CCCN2Cc2ccccc2)C1	none (no result: aSyn rescue, Abeta rescue, ERG-DNA inh, Mito fusion act, TDP-43 yeast inh)
O=C(CSc1nncs1)NCc1ccc2c(c1)OCO2	TDP-43 yeast inh 13µM
Cc1cc2ccccc2n1CCNC(=O)c1ccc(Br)o1	ERG-DNA inh 31.6µM
O=S(=O)(Nc1ccc(OC(F)F)cc1)c1ccc(-c2ccon2)s1	Mito fusion act inconclusive
CCOCC(=O)Nc1cc(C(F)(F)F)ccc1Oc1cccc(Br)c1	Abeta rescue inconclusive, TDP-43 yeast inh inconclusive
O=C(CSc1ccc2c(c1)OCCO2)Nc1ccc(Br)cn1	TDP-43 yeast inh 12.6µM
CC1=C(C(=O)N(C(C)C)C(C)C)CC(CC(=O)NCc2cccc3ccccc23)C(=O)N1Cc1ccc(C(C)(C)C)cc1 (centres undefined)	FUS yeast rescue 6.3µM, aSyn rescue inconclusive (no result: ERG-DNA inh, Mito fusion act)
COC(=O)c1sccc1S(=O)(=O)N1CCN(c2cccc(C)c2C)CC1	TDP-43 yeast inh inconclusive (no result: aSyn rescue, Mito fusion act)
COc1ccc2nc(N3CCCCC3)c(C#N)cc2c1	TDP-43 yeast inh 13µM
O=C(COc1c(Br)cc(Br)c2cccnc12)N1CCc2ccccc2C1	aSyn rescue 13µM, Mito fusion act inconclusive, TDP-43 yeast inh inconclusive
COc1cccc(-c2cc3nc(C)c(C)c(N4CCN(Cc5ccco5)CC4)n3n2)c1	none (no result: aSyn rescue, Abeta rescue, ERG-DNA inh, Mito fusion act, TDP-43 yeast inh)
O=C1CCCCC1C(Nc1ccc(Br)cc1)c1ccccc1 (centres undefined)	TDP-43 yeast inh 13µM
CC(C)(C)C(=O)Nc1nnc(SCc2ccc(F)cc2)s1	Abeta rescue inconclusive, TDP-43 yeast inh 18µM (no result: aSyn rescue)
COc1ccc(NC(=O)Oc2ccccc2)cc1Cl	TDP-43 yeast inh 17.8µM
Cc1ccc(-c2nc(C(=O)NC3CCCCCC3)no2)cc1	TDP-43 yeast inh 18µM (no result: Mito fusion act)

Assay outcomes (PubChem)
